Laboratory results from PubChem BioAssay (NCI).
The panel holds about 83,000 compounds, 20% with a hit somewhere; the sample as a whole holds those more often.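 Cell lines were cultured in 96-well plates, exposed to a single compound concentration, and assessed for percent growth 48 hours later.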 The source made the active and inactive calls.

Test system: NCI-H23 lung
Assay: NCI-60 one-dose screen, 48 h (100 = growth as untreated, 0 = no growth, -100 = all killed)
Details: 10 µM unless noted
Experimental: Growth inhibition of the NCI-H23 human Non-Small Cell Lung tumor cell line is measured as a screen for anti-cancer activity. Cells are grown in 96 well plates and exposed to the test compound for 48 hours. Compounds are tested at a single concentration, which is 10^-5 M for most compounds. The reported endpoint is percent growth (GI% or GIPRCNT), where numbers from 0 - 100% represent growth inhibition, and numbers from -100% - 0 represent cell death. For example, a value of 40 represents 60% growth inhibition. A value of 0 means no net growth occurred over the course of the experiment. A value of -40 indicates 40% of cells at the beginning of the experiment died by the end of the experiment. A value of -100 means all cells are dead at the end of the experiment.
NCI-60 Human Tumor Cell Lines Screen was performed using the standard one-dose NCI protocol, which is described in more detail at https://dtp.cancer.gov/discovery_development/nci-60/default.htm.
Compounds with GIPRCNT values below 10 were considered active. Activity score was based on GIPRCNT using the following formula: […]
Score is 0 for GIPRCNT values of 100 or above, 50 for GIPRCNT values of 0, and 100 for GIPRCNT values of -100.

Row | Structure (SMILES) | growth
1 | C[C@]12CC[C@@H]3c4ccc(O)cc4CC[C@H]3[C@@H]1C[C@H](O)C2 | 100% (inactive)
2 | COc1ccc(-c2cc(-c3nnc(SCC(=O)Nc4ccc(/C(C)=N\O)cc4)o3)c3ccccc3n2)cc1 | 99.5% (inactive)
3 | O=C(Nc1cc(=O)[nH]c(=O)[nH]1)C(Cl)Cl | 107% (inactive)
4 | CCCCN(CCCC)CC(CN(CC)CC)OC(=O)Nc1ccccc1 (stereo not given) | 72.2% (inactive)
5 | C=C1C(=O)O[C@H]2[C@H]1CC/C(COC(=O)c1cccnc1N)=C\CC[C@@]1(C)O[C@@H]21 | 33.9% (inactive)
6 | N#Cc1c(-c2ccc(F)cc2)nc(N/N=C/c2c[nH]c3ccccc23)nc1N1CCOCC1 | 91.8% (inactive)
7 | CCC[S@@](=O)c1ccc2nc(NC(=O)OC)[nH]c2c1 | 93.3% (inactive)
8 | NS(=O)(=O)c1ccc(-n2ncc(NC(=O)Nc3ccc(S(=O)(=O)Nc4nccs4)cc3)c2-c2ccccc2)cc1 | 106% (inactive)
9 | Nc1ccc(C2=NN(C(=O)c3cc(-c4ccc(Cl)cc4)nc4ccccc34)C(c3ccccc3)C2)cc1 (stereo not given) | 43.6% (inactive)
10 | Cc1cc(NC(=O)CNc2nc(Oc3ccc(F)cc3)nc(-c3ccc(F)cc3)n2)ccc1Cl | 98.1% (inactive)
11 | COc1ccc2c(c1)/C(=C1\S/C(=N/c3nnc(C)s3)NC1=O)C(=O)N2Cc1ccc(Cl)cc1 | 34.5% (inactive)
12 | Cc1cnc(SCc2ccc(Cl)cc2Cl)nc1Nc1ccc(Cl)c(Cl)c1 | 92.8% (inactive)
13 | CCOC(=O)c1c(-c2ccc(O)cc2)c(C#N)c2c(C#N)c(N)nn2c1N | 72.6% (inactive)
14 | CCCCn1c2cc(OCc3cn(-c4ccc(Cl)cc4)nn3)ccc2c2ccnc(C)c21 | 32.4% (inactive)
15 | Nc1c(C(=O)Nc2ccccc2Cl)sc2nc3c(cc12)CN(Cc1ccccc1)CC3 | 103% (inactive)
16 | Oc1c(CCl)cc(Cl)cc1Cc1cc(Cl)cc(Cc2cc(Cl)cc(CCl)c2O)c1O | 5.68% (active)
17 | CCOC(=O)c1c(C)nc2c(c1N)CC(=O)N2CCc1ccccc1 | 53.2% (inactive)
18 | NC(N)=NC(N)=Nc1cc2ccccc2c2ccccc12 | 44.8% (inactive)
19 | CCOC(=O)NCCc1nc2c([nH]1)c(=O)n(C)c(=O)n2C | 93.7% (inactive)
20 | C=C1C(=O)O[C@H]2[C@H]1CC/C(COC(=O)c1cn(C)c3ccccc13)=C\CC[C@@]1(C)O[C@@H]21 | 22.5% (inactive)

Row | Structure (SMILES) | growth
21 | CC(C)NS(=O)(=O)c1cccc(-c2ccc3c4c(n(CCCN(C)C)c(=O)c3c2)-c2ccccc2C4=O)c1 | 98.6% (inactive)
22 | Cc1c(Cl)cccc1NC(=O)c1sc2nc3c(cc2c1N)CCCCCC3 | 42.7% (inactive)
23 | CCC1=C[C@H]2CN(CCc3c([nH]c4ccccc34)[C@@](C(=O)OC)(c3cc4c(cc3OC)N(C)[C@H]3[C@@](O)(C(=O)OC)[C@H](OC(C)=O)[C@]5(CC)[C@@H]6C[C@@H]6CN6CC[C@]43[C@@H]65)C2)C1 | 44% (inactive)
24 | COc1cc(C2=NNC(c3ccc(N(C)C)cc3)C2)cc(OC)c1OC (stereo not given) | 36.1% (inactive)
25 | c1ccc2nc(N3CCOCC3)c(N3CCCCC3)nc2c1 | 95.6% (inactive)
26 | C=C1C(=O)O[C@H]2[C@H]1CC/C(COC(=O)CCCCCCCCC(=O)OC/C1=C/CC[C@@]3(C)O[C@H]3[C@H]3OC(=O)C(=C)[C@@H]3CC1)=C\CC[C@@]1(C)O[C@@H]21 | -37.5% (active)
27 | N#Cc1c(-c2ccc(F)cc2)nc(N=Nc2c(O)[nH]c3ccccc23)nc1N1CCOCC1 | 70.3% (inactive)
28 | COc1cc(N=Nc2cc(S(=O)(=O)O)cc3cc(S(=O)(=O)O)cc(O)c23)c(C)cc1N=Nc1c(S(=O)(=O)O)cc2cc(Nc3ccccc3)ccc2c1O | 99.8% (inactive)
29 | CN(C)C(CNc1oc(-c2cccc3ccccc23)nc1C#N)c1ccco1 (stereo not given) | 97.1% (inactive)
30 | O=C(Nc1ccc(S(=O)(=O)NC2CCCCCC2)cc1)C(c1ccccc1)S(=O)(=O)c1ccc(F)cc1 (stereo not given) | 9.28% (active)
31 | CCN1CCC[C@H]1c1cc(O)c2c(c1OC)C[C@H]1C[C@H]3[C@H](N)C(=O)C(C(N)=O)=C(O)[C@@]3(O)C(=O)C1=C2O | -16.7% (active)
32 | CN1CCN(CC#CCOC(=O)CNC(=O)[C@]23CCC(C)(C)C[C@H]2C2=CC[C@@H]4[C@@]5(C)CC[C@H](O)C(C)(C)[C@@H]5CC[C@@]4(C)[C@]2(C)CC3)CC1 | 94.2% (inactive)
33 | COc1ccc(-c2cn(-c3ccc(Cl)cc3)c(=S)[nH]2)cc1OC | 89.6% (inactive)
34 | O=c1c2ccccc2oc2ccc(OCCCCCCN3CCCCCC3)cc12 | 39.2% (inactive)
35 | CCOC(=O)NC(Cc1ccccc1)c1ccccc1 (stereo not given) | 98.4% (inactive)
36 | O=c1[nH]c2ccccc2cc1-c1nc2ccncc2[nH]1 | 85% (inactive)
37 | Nc1c(C(=O)Nc2cccc3ccccc23)sc2nc3c(cc12)COCC3 | 63.1% (inactive)
38 | COC(=O)c1ccc2c(c1)n(Cc1ccc3ccccc3c1)c[n+]2Cc1ccc2ccccc2c1 | 34.6% (inactive)
39 | C=C1C(=O)O[C@H]2[C@H]1CC/C(COC(=O)c1c[nH]c3ccccc13)=C\CC[C@@]1(C)O[C@@H]21 | -52.9% (active)
40 | CC(C)NS(=O)(=O)c1cccc(-c2ccc3c(=O)n(CCCN)c4c(c3c2)C(=O)c2ccccc2-4)c1 | 93.4% (inactive)
